Laboratory results from paper PMC10163288.
The list is a sample of the results. No count for the full screen is at hand.

B1: il10ra_site1_sap_16_mot_HHH_b1_06789_af2_000000041_0001_1_20_H_._HHH_b2_05269_af2_0001_0000200010_0000002_0_0001 (protein)
chain: SSSSDVEEELRELLKELEELVEEGDEEKFLRVAMEALHLAFQARDEEVLQLLWELAKELASSSSS
B2: il10ra_site1_normal_mot_HHH_b2_02693_af2_000000213_0001_19_35_H_._HHH_b2_04275_0001_0000300016_0000001_0_af2pred_0001 (protein)
chain: SSSSSSEESEELLEQLEEALRRGDEELIARLVLEIARLAEELNDKELVEELLRLLVEHQSSSSSS
B3: il10ra_site1_normal_mot_8756ee2cf497b5429c717dfc0c0bcfd6_0001_000000186_0001_1_13_H_._HHH_b2_00624_0001_0000300028_0000001_0_af2pred_0001 (protein)
chain: SSSSSEEAEELYRLLREAAELHWEGNPEEARELLEEAEELAKEAGNLNALAVIRFLLEVAGSSSS
B4: il10ra_site1_normal_mot_HHH_b2_00943_af2_000000149_0001_1_17_H_._d3c612d18aab0e0945b39b51a1e20ad4_0001_1_af2_0001_0000500040_0000001_0_af2pred_0001 (protein)
chain: SAEEVLQRQVERDPDDASALHLLLLVLAAKEGDPELVQLLRRANELSREGNPEEAREILQEAIER
B5: il10ra_site1_sap_27_mot_104c758fc23488854646035ccb2100c6_0001_000000282_0001_15_29_H_._5a9d7fc92c57439179869c3e1d567c11_0001_0001_0000100005_0000001_0_0001_af2p … (protein)
chain: SSSSSPLEKKLEATTKYLKFCLSHNDLEGIKSGLIALKQLGDESGNEEAKKVAAEVEEKLKSSSS
B6: il10ra_site1_normal_mot_HHH_b1_01779_000000096_0001_43_57_H_._HHH_b2_08219_0001_0000100005_0000001_0_af2pred_0001 (protein)
chain: SSSSNKEEAERSVRLLLELAKRLEDPERARAALRDARRTAEYVNDPELEELVEEVEREVLSSSSS
B7: il10ra_site1_sap_19_mot_HHH_b2_02053_af2_000000006_0001_3_19_H_._HHH_b1_07370_0001_0000100001_0000002_0_0001 (protein)
chain: SSSSSDEEVEELLKEAEELAEEGNPEEAAKVLLEAVRLAIQAGDEEALQKVWEVVKELAKSSSSS
B8: il10ra_site1_sap_23_mot_HHH_b2_03708_000000000_0001_1_18_H_._HHH_b1_08343_0001_0000300038_0000001_0_0001 (protein)
chain: SSSSDLEKEIFHLLIEAYHLLQRGDEEEARELLEEAKELAEELNDPALLRAVEVLLAKLDSSSSS
B9: il10ra_site1_sap_14_mot_HHH_b2_05343_000000235_0001_19_35_H_._HHH_b2_05666_0001_0000600037_0000001_0_0001 (protein)
chain: SSSSDQEFYKAVEEAIEKAIKLEKNGNPEEAERLLEEILEKAEELGNWAARWSIRHLLELLSSSS
B10: il10ra_site1_sap_19_mot_HHH_b2_05984_000000071_0001_38_52_H_._919c246ba0fc10ef4578bdc7f1052ff8_0001_0001_0000100004_0000001_0_0001 (protein)
chain: NELEEELEELVERGDEEKVAELAVKVAKEKGSFSPEQLEALRRFIEALFRDNKKVAEHLARLVID
B11: il10ra_site1_normal_mot_HHH_b2_07579_000000275_0001_1_19_H_._HHH_b1_01139_af2_0001_0000300023_0000001_0_af2pred_0001 (protein)
chain: SSSSSEEKRKVLELLRKALEIEDKEEAEKVVEEAVRLAEELNDPLAAKLAEMLLEQLEKGSSSSS
B12: il10ra_site1_sap_25_mot_HHH_b2_07388_000000275_0001_18_35_H_._7abaf38a3307e851c9e6880adce6b300_0001_1_0001_0000100003_0000001_0_0001_af2pred_0001 (protein)
chain: SSSSDEEEEEVEKLLEELEKLLERGDREEVFRLFREAARIIAELRDEEAFRRLQELLKRLFSSSS
B13: il10ra_site1_normal_mot_HHH_b2_00345_af2_000000013_0001_42_56_H_._HHH_b2_01857_0001_0000400035_0000002_0 (protein)
chain: SSSSSDEEEEEVEELLEEAKHIEDHEKRIEILLEATHLALRAQDPELVQLVWEVFHRLIRSSSSS
B14: il10ra_site1_normal_mot_HHH_b1_02062_000000185_0001_1_20_H_._HHH_b1_08089_0001_0000100003_0000001_0_af2pred_0001 (protein)
chain: SSSSDVEERVEELFEEVEELLRQGDVEEAFKVSREMIELASENQDDEAAELAREASRLFARSSSS
B15: il10ra_site1_normal_mot_HHH_b1_00999_000000080_0001_41_55_H_._HHH_b2_01363_af2_0001_0000100001_0000002_0 (protein)
chain: SSSSSSEEVEEEVERLLEEAKEIEDPEEAMRVLLEALQIALRNNNKELLQLVWRIIKELGSSSSS
B16: il10ra_site1_normal_mot_HHH_b2_03220_af2_000000223_0001_23_40_H_._HHH_b1_01843_af2_0001_0000200015_0000002_0 (protein)
chain: SSSSSSSEAEEVWRLLREALHIDDEEEVQELLEEAKRLAEELNSEVLRIVIEFLERDLSSSSSSS
B17: il10ra_site1_sap_13_mot_HHH_b2_04993_000000082_0001_43_55_H_._0a28df53656836c8faf163f96bad2529_0001_1_af2_0001_0000100004_0000002_0_0001_af2pred_0001 (protein)
chain: SSSSDEEEERLEELLEEVEELLRQGDPEEAARLLFEVAKLAAELNDDEILKLVQELVHLLFSSSS
B18: il10ra_site1_normal_mot_HHH_b2_00475_000000107_0001_44_57_H_._HHH_b1_04904_0002_0000200015_0000002_0 (protein)
chain: SSSSDIIEVLYRLQHAVAKGDEEEIEELLEELEELLKKASEEERKYIEILLHFARAQLELLSSSS
B19: il10ra_site1_normal_mot_HHH_b2_02337_000000026_0001_38_52_H_._HHH_b1_01890_af2_0001_0000100004_0000001_1 (protein)
chain: SSSSDEEEKAEELIREAEELAENGNPEEAARVAQEALRLILELGDEEALQLLWEAVRRLARSSSS
B20: il10ra_site1_sap_21_mot_HHH_b1_06914_000000280_0001_1_18_H_._HHH_b2_08153_0001_0000400035_0000001_0_0001 (protein)
chain: SSSSSREELREEVEEVIEELEEKNDTKLLHRLMELYKRAAELGDEELVREIFEVLLRIVQKSSSS
B21: il10ra_site1_normal_mot_HHH_b1_01821_000000158_0001_23_39_H_._HHH_b1_01350_af2_0001_0000300008_0000001_0 (protein)
chain: SSSSSSDEEREEAEELLEEAKHVEDPERFIELILEAVRLALRSGDEELLQEIWELFKRKSSSSSS

What follows are binders tested against il10ra, Q13651 (assay: yeast display titration).
Chain of il10ra, Q13651 (Q13651 whole entry): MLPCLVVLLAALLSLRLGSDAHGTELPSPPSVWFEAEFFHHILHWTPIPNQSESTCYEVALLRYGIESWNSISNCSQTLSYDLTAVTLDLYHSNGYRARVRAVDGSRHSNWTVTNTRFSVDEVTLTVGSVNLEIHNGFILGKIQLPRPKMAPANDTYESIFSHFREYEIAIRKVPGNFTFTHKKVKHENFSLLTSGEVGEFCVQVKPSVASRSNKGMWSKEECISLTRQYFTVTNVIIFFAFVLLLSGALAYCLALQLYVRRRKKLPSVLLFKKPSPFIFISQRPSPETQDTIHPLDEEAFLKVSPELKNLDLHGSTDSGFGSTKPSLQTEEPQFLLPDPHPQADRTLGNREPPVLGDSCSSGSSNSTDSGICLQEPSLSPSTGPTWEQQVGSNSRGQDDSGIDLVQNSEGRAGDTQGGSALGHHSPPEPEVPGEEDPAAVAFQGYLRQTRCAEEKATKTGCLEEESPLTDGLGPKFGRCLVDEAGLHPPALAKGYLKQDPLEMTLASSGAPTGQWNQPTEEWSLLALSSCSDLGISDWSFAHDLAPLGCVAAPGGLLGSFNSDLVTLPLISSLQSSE

Apparent Kd, inactive:
B1 no binding seen
B2 no binding seen
B3 no binding seen
B4 no binding seen
B5 no binding seen
B6 no binding seen
B7 no binding seen
B8 no binding seen
B9 no binding seen
B10 no binding seen
B11 no binding seen
B12 no binding seen
B13 no binding seen
B14 no binding seen
B15 no binding seen
B16 no binding seen
B17 no binding seen
B18 no binding seen
B19 no binding seen
B20 no binding seen
B21 no binding seen
